From PubChem BioAssay (NCI) come the findings set out here.

Structures are written as SMILES. Where “and” joins values, the source holds several entries; their conditions need not be identical. Equal entries are not always repeated. The panel holds about 83,000 compounds, 20% with a hit somewhere; the sample as a whole holds those more often.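 Values shown are percent growth following 48 h exposure of cells in 96-well plates to a single concentration of compound; below 10 was considered active.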 Calls of active or inactive are those of the source.

The assay has as its system MCF7 breast. The assay is described as follows: NCI-60 one-dose screen, 48 h (100 = growth as untreated, 0 = no growth, -100 = all killed). The note with it: 10 µM unless noted.
For `CCOc1ccc(NC(=O)/C(=N\N)C(C(=O)OC)c2nc3ccc(Cl)cc3[nH]c2=O)cc1` (configuration not stated), the growth is 73% [100 µM] (inactive) and 60.5% [100 µM] (inactive).

For the compound `C=C1C(=O)OC2CC3(C)CCCC(C)C3=CC12` (configuration not stated), the growth is -91.8% [100 µM] (active) and -84.5% [100 µM] (active).

In the case of `C=c1c2ccccc2oc2nc3[nH]c(N)c(C#N)c(N)c3c(=N)c12`, the growth is 25.6% [100 µM] (inactive) and 0.562% [100 µM] (active).

With `CC(C)(C)N/N=C(/Cc1nc2c3c(ccc2[nH]c1=O)C(=O)c1ccccc1C3=O)C(=O)NC1=C(Cl)C(=O)c2ccccc2C1=O`, the growth was 6.76% [100 µM] (active) and -75.9% [100 µM] (active).

For `N=C1C(=N)c2ccccc2-c2ccccc21`, the growth is 30.7% [100 µM] (inactive) and 0.817% [100 µM] (active).

With `Cc1c2c(c(C)c3c[n+](C)ccc13)Oc1ccccc1O2`, the growth is -33.4% [100 µM] (active) and -100% [100 µM] (active).

In the case of `O=C(CCc1ccccc1)ON1C(=S)NC(c2ccccc2)(c2ccccc2)C1=S`, the growth is -45.8% [100 µM] (active) and 5.76% [100 µM] (active).

With `C=C1C(=O)OC2CC1C(OC(=O)/C=C/c1ccccc1)C/C(C)=C/CC/C(C)=C/CCC2(C)O` (configuration not stated), the growth was -76% [100 µM] (active) and -30% [100 µM] (active).

For `Cc1cc(O)c2c(c1)C(=O)C(c1c(C)cc3c(c1O)C(=O)C1OC1C3=O)=CC2=O` (configuration not stated), the growth was -64.5% [100 µM] (active) and -90% [100 µM] (active).

Consider `CN1CCc2cc3c(c4c2C1C(O)c1ccccc1-4)OCO3` (configuration not stated), for which the growth was -24.6% [100 µM] (active) and -58.3% [100 µM] (active).

Consider `C=CCO/N=C/c1cc(NC(=S)c2ccoc2C)ccc1Cl`, for which the growth is -83.2% [100 µM] (active) and -45% [100 µM] (active).

`CC1=C(C2=C(C)C(=O)C(=O)c3cc(C)ccc32)c2ccc(C)cc2C(=O)C1=O`: the growth was -55.4% [100 µM] (active) and -100% [100 µM] (active).

Consider `CC1(C)CCC2(C(=O)O)C(O)CC3(C)C(=CCC4C5(C)CCC(OC6OCC(O)C(O)C6OC6OCC(O)C(O)C6OC6OCC(O)C(OC7OC(CO)C(O)C(O)C7O)C6O)C(C)(C)C5CCC43C)C2C1` (configuration not stated), for which the growth is 76.4% [100 µM] (inactive) and 25.5% [100 µM] (inactive).

In the case of `COc1ccc(Nc2nc3ccc(C(F)(F)F)cc3nc2C(=O)O)cc1`, the growth was -31.5% [100 µM] (active) and -100% [100 µM] (active).

With `O=Cc1ccc(-c2ccc(-c3ccc(CO)s3)o2)s1`, the growth is -23.2% [100 µM] (active) and -100% [100 µM] (active).

As to `CC1=CC[C@@H]2[C@@H](CC[C@@]2(C)O)C(C)(C)[C@H]1CC[C@@H]1[C@@]2(C)CCC(=O)C(C)(C)O[C@@H]2CC[C@]1(C)O`, the growth is -36.8% [100 µM] (active) and -100% [100 µM] (active).

On to `On1c(-c2ccccc2)nc2ccccc2c1=S`, for which the growth was 6.65% [100 µM] (active) and -68.9% [100 µM] (active).

As to `CC1=C(Cl)C[C@@H](/C(C)=C\Cl)O[C@@]1(O)C(Br)Br`, the growth was 19.3% [100 µM] (inactive) and -76.7% [100 µM] (active).

Turning to `COc1c(/C=C/C=O)cc2c(c1OC)OCO2`, the growth was -30% [100 µM] (active) and -83.3% [100 µM] (active).

For the compound `CCOC(=O)COc1cc(-c2ccccc2F)nc2cc3c(cc12)OCO3`, the growth is 42.6% [100 µM] (inactive) and 19.5% [100 µM] (inactive).

As to `O=C(O)CCCOc1cc(-c2ccccc2F)nc2cc3c(cc12)OCO3`, the growth is 9.31% [100 µM] (active) and -50% [100 µM] (active).

Regarding `COc1ccc2c(c1)C(N)=C(c1ccccc1)C2=O`, the growth was 57.4% [100 µM] (inactive) and 16.6% [100 µM] (inactive).

For the compound `C[C@@H]1CCC([C@@H](C)[C@H]2CC[C@H]3[C@@H]4CC[C@H]5C[C@@H](O)CC[C@]5(C)[C@H]4CC[C@]23C)=NC1`, the growth is 8.1% [100 µM] (active) and -46.7% [100 µM] (active).

Turning to `COc1ccc2nc3c4c(nccc4c2c1)-c1ncccc1C3=O`, the growth is -82% [50 µM] (active) and -100% [50 µM] (active).

On to `C=C(C)C1CC2(C)C(C)CC(O)CC2C(OC(=O)C=C(C)C)C1O` (configuration not stated), for which the growth was 5.38% [100 µM] (active) and 25.4% [100 µM] (inactive).

Regarding `CC1=CC[C@@H]2[C@@H](CC[C@@]2(C)O)C(C)(C)[C@H]1CC[C@@H]1[C@@]2(C)CC[C@@H](O)C(C)(C)O[C@@H]2CC[C@]1(C)O`, the growth is -12.8% [100 µM] (active) and -70.8% [100 µM] (active).

On to `COC(=O)[C@]1(C)CCC[C@@]2(C)[C@@H]3C[C@@H]4[C@H]5C[C@@]3(CC[C@@H]21)C[C@@]45C`, for which the growth was -81% [100 µM] (active) and -80% [100 µM] (active).

Consider `CCOC(=O)C1C(C(C)C)C2(C#N)C(=N)OC1(C)C2(C#N)C#N` (configuration not stated), for which the growth was 2.36% [100 µM] (active) and -41% [100 µM] (active).

For `Cn1c(COC(=O)NC2CCCCC2)c(COC(=O)NC2CCCCC2)c2ccc3cc(Cl)c(Cl)cc3c21`, the growth is -78.6% [100 µM] (active).

As to `Fc1cccc(F)c1C1SCc2nc3cc4ccccc4cc3n21` (configuration not stated), the growth was -28.9% [100 µM] (active) and -2.13% [100 µM] (active).

Take `COc1ccc(OC)c(Cc2cnc3nc(N)nc(N)c3c2C)c1`: the growth is 3.33% [100 µM] (active) and -100% [100 µM] (active).

As to `CC1(C)CCC[C@]2(C)[C@@H](C=O)C(C=O)=CC[C@@H]12`, the growth was -13.9% [100 µM] (active) and -1.67% [100 µM] (active).

Turning to `Cc1ccc(/C=N/Nc2cc(C)c3cccc(C)c3n2)s1`, the growth is -73.1% [100 µM] (active) and -100% [100 µM] (active).

Turning to `S=C1NC2=C(COc3ccccc32)C(c2ccc(Cl)cc2)N1` (configuration not stated), the growth was -4.81% [100 µM] (active) and -100% [100 µM] (active).

On to `CCOc1cc2c(cc1O)/C(=N\OC)C[C@@H]1[C@@H]2CC[C@]2(C)[C@@H](O)CC[C@@H]12`, for which the growth is 0.562% [100 µM] (active) and -100% [100 µM] (active).

Turning to `C=C(CO)C(=O)OC1CC(=C)C2CC(O)C(C)C2C2OC(=O)C(=C)C12` (configuration not stated), the growth was 73.2% [100 µM] (inactive) and -86.7% [100 µM] (active).

With `CC1OC(OC2C(OC3CCC4(C)C(CCC5(C)C4CC=C4C6CC(C)(C)CCC6(C(=O)O)CCC45C)C3(C)CO)OCC(O)C2O)C(O)C(O)C1O` (configuration not stated), the growth is -88% [100 µM] (active) and -90.5% [100 µM] (active).
